Measured potencies and affinities stand elsewhere. The source made the active and inactive calls.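 How the source made its calls: active means signal falls with a fitted half-maximal dose at most twice the top dose, in every run; inconclusive means steady partial drop, poor fit, or runs disagree; inactive means flat, rising or too weak in every run.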
Assay: EF1alpha-driven Renilla reporter with control 3'UTR suppression – Clone20-Shn3RL cells, dual-Glo, cherry-pick, set 2, counter-screen for Shn3 3'UTR targeting project, dose response (AID 720724)
Details: renilla luciferase luminescence, 24 h; series mostly up to 35 µM

| SMILES | outcome |
| --- | --- |
| CC(C)[C@H](NC(=O)OC(C)(C)C)c1nnc(S(=O)(=O)Cc2c(F)cccc2Cl)o1 | inactive |
| O=C(COC(=O)c1n[nH]c2ccccc12)Nc1ccc(S(=O)(=O)N2CCCC2)cc1 | inactive |
| CC(Oc1ccc(F)cc1)C(=O)N(CCC1=CCCCC1)c1c(N)n(Cc2ccccc2)c(=O)[nH]c1=O (configuration not stated) | inactive |
| Cc1ccc(CNC(=O)c2cc3c(C)nc4ccccc4c3o2)cc1 | inactive |
| CC(C)Cn1c(N)c(C(=O)COC(=O)C2Cc3ccccc3CN2S(C)(=O)=O)c(=O)n(C)c1=O (configuration not stated) | inactive |
| c1ccc(-c2noc(-c3ccc4ccccc4c3)n2)nc1 | inactive |
| Cc1ccc(C(=O)Nc2cnc3ccccc3c2)cc1 | inactive |
| COc1ccc(CNC(=O)C(c2ccc(C)cc2)N(Cc2cccs2)C(=O)c2ccc3c(c2)OCCO3)cc1 (configuration not stated) | inactive |
| COc1ccc(CC(=O)Nc2ccncc2Cl)cc1 | inactive |
| CCCn1c(C)cc(C(=O)CN2C(=O)c3ccccc3S2(=O)=O)c1C | inactive |
| O=C(Nc1nc(-c2ccccc2)cs1)C1CCCCN1S(=O)(=O)c1ccccc1 (configuration not stated) | inactive |
| CCOC(=O)Cn1c(S(=O)(=O)Cc2ccccc2Cl)nc(-c2ccccc2)c1-c1ccccc1 | inactive |
| Cc1ccc(-c2nc3ncccc3o2)cc1NC(=O)c1sc2ccccc2c1Cl | inactive |
| O=C(c1cc(COc2ccc3ncccc3c2)on1)N1CCCCCC1 | inactive |
| CC(=O)Nc1ccc(OCC(=O)Nc2ccc(Cl)c(S(=O)(=O)N3CCOCC3)c2)cc1 | inactive |
| CCn1c(CNC(=O)c2cc(OC)c(OC)c(OC)c2)cc2cc(C)ccc21 | inactive |
| CC1Cc2cc(S(=O)(=O)N3CCN(c4ccc(Cl)cc4)CC3)ccc2N1C(=O)C1CC1 (configuration not stated) | inactive |
